Screening data from PubChem.
MCF10A rereplic = A quantitative high throughput screen for small molecules that induce DNA re-replication in MCF 10a normal breast cells; AID 624296, 2012; 350,000 tested, 2.9% active; Potency, µM (top dose mostly 46.1 µM), inactives show at the highest dose activity, positive = re-replication, hits mostly activators; MCF 10A DNA re-replication, Hoechst nuclear intensity, 48 h; note: potency is the fitted concentration of half-maximal effect; % of control where 0% means no effect; nearly all actives have a fitted effect of over 50% in size
KB-V1 MDR tox = qHTS assay for MDR1-selective chemotherapeutics: Primary screen using the drug-selected MDR subline cells KB-V1; KB-V1 MDR cells viability, CellTiter-Glo, 72 h; Potency, µM (titrated, usually from 46.1 µM), actives largely listed as cytotoxic; 400,000 tested, 3.4% active; AID 1347076, 2019; note: potency is the fitted concentration of half-maximal effect; % is set by controls: 0 for no effect and ±100 for the full control effect; nearly all actives have a fitted effect of over 60% in size
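KB-V1 cells (P-gp-expressing MDR subline of KB-3-1) in phenol-red-free DMEM with 10% FBS were exposed to library compounds over a concentration series for 72 h at 37 degrees C. Viability read by CellTiter-Glo luminescence; concentration-effect curves fitted after normalization.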
SW480 rereplic = A quantitative high throughput screen for small molecules that induce DNA re-replication in SW480 colon adenocarcinoma cells; 340,000 tested, 1.8% active; SW480 DNA re-replication, Hoechst DNA content imaging, 48 h; Potency, µM (titrated, usually from 46.1 µM), without a hit: at the highest dose re-replication activation, usual class: activators; note: potency is the fitted concentration of half-maximal effect; % of control where 0% means no effect; nearly all actives have a fitted effect of over 55% in size
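Image-based read-out: total Hoechst fluorescence of nuclei (405 nm excitation, 500-530 nm emission), with hits raising the fraction of high-intensity nuclei. SW480 colon cells incubated 48 hr with compounds at 37 C.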
IL1B secr inh = qHTS for Inhibitors of Inflammasome Signaling: IL-1-beta AlphaLISA Primary Screen; 360,000 tested, 4.7% active; AID 743279, 2014; activity change, % at 57.5 µM; THP-1 LPS/ATP IL-1B secretion, AlphaLISA, 16 h; hits give low values; in the data active = activity change below about -50%; inconclusive = mostly about -30% to -49%; note: % is set by controls: 0 for no effect and ±100 for the full control effect
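Secreted IL-1B measured by AlphaLISA bead assay after 16 h compound exposure of THP-1 cells; compounds (final up to 57.5 uM) added 1 h before LPS (250 ng/mL) and ATP (1.25 mM) stimulation; lower signal means less secretion.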
KB-3-1 tox = qHTS assay for MDR1-selective chemotherapeutics: Primary screen using the parental adenocarcinoma cell KB-3-1; KB-3-1 viability, CellTiter-Glo ATP luminescence, 72 h; Potency, µM (doses to about 46.1 µM), usual class: cytotoxic; 400,000 tested, 1.4% active; note: potency is the fitted concentration of half-maximal effect; % is set by controls: 0 for no effect and ±100 for the full control effect; nearly all actives have a fitted effect of over 60% in size
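Parental KB-3-1 viability, qHTS format: 72 h compound exposure, 37 °C; CellTiter-Glo; media-only wells and DMSO plates as controls; concentration-effect fits on corrected data.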
* marks the source's active call; other numbers are inactive results; i = inactive; ? = inconclusive; / = no result shown. Shown are actives, neighbours in structure and some others; about 9.9% of the full set was active somewhere. Unless noted, calls come from the whole dose curve; as a rule, active = well fitted curve in the direction sought with a large enough effect; inconclusive = small, poorly fitted or top-dose-only effect, or another doubt; inactive = no such curve, though single readings can be large; an effect the other way counts as inactive or inconclusive.

SMILES	MCF10A rereplic	KB-V1 MDR tox	SW480 rereplic	IL1B secr inh	KB-3-1 tox
Cc1ccc(-c2nnc(N3CCN(S(C)(=O)=O)CC3)c3ccccc23)cc1	-1%	i	3%	-59*	i
CC1=C(C(=O)N2CCOCC2)CC(CC(=O)NC2CCCCC2)C(=O)N1Cc1ccccc1 (stereo unspecified)	/	?	/	-1	?
Oc1ccc2ccccc2c1/C=C/c1ccc2c(Br)cc(Br)c(O)c2n1	8.2µM*	4.1µM*	18µM*	11	?
O=C(O)CCCc1ccc2ccc3cccc4ccc1c2c34	16µM*	i	4%	10	i
COc1ccc2nc(N/C(N)=N/C(=S)Nc3c(C)cccc3C)nc(C)c2c1	?	?	26%	-63*	?
Cc1ccc(-c2noc(C3CC(=O)N(c4ccc5c(c4)OCCO5)C3)n2)cc1 (stereo unspecified)	/	i	/	/	i
COc1ccc(C2=Nn3c(nnc3-c3ccccc3F)SC2)cc1OC1CCOC1 (stereo unspecified)	?	21µM*	10µM*	/	2.1µM*
CCOC(=O)c1ccc(NC(=S)N(CCCN2CCCCC2)Cc2ccco2)cc1	0%	i	-3%	-53*	i
Cc1c(NC(=S)NNC(=O)CCC(=O)O)c(=O)n(-c2ccccc2)n1C	0%	i	-26%	-10	i
Cn1cccc1-c1nc2ccccc2[nH]1	-2%	i	-17%	6	i
CN(C)CCCn1c2c(c(SCC(=O)Nc3ccc4c(c3)OCCO4)nc1=O)CCC2	3%	i	-5%	0	i
COc1ccccc1-c1c(-c2ccc(OCC(=O)NN)cc2O)n[nH]c1C(F)(F)F	?	i	13%	-23	i
CCCNC(=O)c1nc(C)n(-c2cc(Cl)ccc2Cl)n1	2%	i	?	43	i
Fc1ccc(/C=N/Nc2ncnc3nc[nH]c23)cc1F	-4%	?	-21%	25	i
COc1ccccc1OCCn1cc(C(=O)c2ccco2)c2ccccc21	15%	13µM*	-10%	-18	i
CCOC(=O)c1c(C)[nH]c(C)c1S(=O)(=O)NCCN1CCN(c2cc(Cl)ccc2C)CC1	0%	?	-6%	-51*	16µM*
N#Cc1c(NC(=O)c2ccc(Cn3cc(Br)cn3)o2)sc2c1CCCCCC2	?	2.6µM*	29%	-8	?
CCOC(=O)OCC(=O)C1(O)CCC2C3CCC4=CC(=O)CCC4(C)C3C(O)CC21C (stereo unspecified)	7%	i	?	-23	?
COc1cc(/C=N/NC(=O)c2ccc(C)nc2)cc([N+](=O)[O-])c1O	3%	i	-8%	-9	i
CCOC(=O)C(C)(C)N(Cc1ccccc1C)S(=O)(=O)c1ccc(Cl)c([N+](=O)[O-])c1	18µM*	i	?	-97*	i
COc1ccc(/C=C/C(=O)NCc2cnn(C)c2C)cc1COc1ccc(Br)cc1	?	15µM*	-2%	?	i
CCN(CC)c1nc(C(N)=O)cc(-c2ccccc2)n1	?	i	?	-73*	i
COc1ccc2c(c1)[nH]c1c(N3CCSCC3)ncnc12	?	?	-6%	/	i
Cc1cc(N)n(-c2ccc(Oc3ccccc3)c(S(=O)(=O)O)c2)n1	-3%	i	9%	13	i
CCc1nn2cc(C(=O)c3cc(Cl)ccc3O)cnc2c1-c1ccc(F)cc1	?	?	5%	-77*	?
SMILES	MCF10A rereplic	KB-V1 MDR tox	SW480 rereplic	IL1B secr inh	KB-3-1 tox
COc1cc(C2C(C#N)=C(N)Oc3c2ccc2ccccc32)ccc1OCC(=O)Nc1ccc(C)cc1 (stereo unspecified)	?	?	9%	-7	?
CC1=C(C(=O)OCc2ccc3c(c2)OCO3)C(c2ccc(Cl)cc2)NC(=O)N1 (stereo unspecified)	?	12µM*	7%	-19	?
COCCCN(C(=O)Cc1ccc(S(=O)(=O)N2CCOCC2)s1)c1c(N)n(Cc2ccccc2)c(=O)[nH]c1=O	4%	i	-4%	-2	i
O=C(CSc1nnc(-c2ccccc2)n1-c1ccccc1)c1cccs1	?	21µM*	0%	-23	i
Cc1nc(N2CCN(c3ccccn3)CC2)c2c(C)c(C(=O)Nc3ccc(F)cc3F)sc2n1	?	12µM*	?	-21	i
O=C(O)c1ccccc1N/C=C\[N+](=O)[O-]	-13%	i	-4%	27	i
COc1ccccc1CN1CCCC(C(=O)N(C)Cc2ccccc2)C1 (stereo unspecified)	6%	i	4%	-1	i
O=C(CCSC1=NCCCN1)c1ccc(F)cc1	?	i	?	-4	i
Cc1sc2nc(C3CC3)nc(N3CCN(C(=O)c4ccccc4F)CC3)c2c1C	138%	?	?	-26	i
Cc1ccc(CN2CCN(CC(=O)NCCCN3CCN(c4ccc(F)cc4)CC3)C2=O)cc1	5%	i	-3%	?	16µM*
COc1ccc(S(=O)(=O)NCc2ccccn2)cc1NC(=O)c1ccc(C)cc1	?	?	2%	23	9.2µM*
CCSc1nnc(NC(NC(C)=O)(C(F)(F)F)C(F)(F)F)s1	1%	?	-5%	-6	i
COc1cccc(N(CC(=O)N2CCOCC2)S(C)(=O)=O)c1	16%	i	1%	-10	i
Cc1ccc2nc(-c3cccc(SC4CCCCC4)c3)c(NCc3ccccc3)n2c1	18µM*	?	?	-3	?
CCOC(=O)N1CCC(N2Cc3cccc(C(=O)Nc4ccc(F)cc4)c3C2=O)CC1	4%	?	6%	1	?
CCOC(=O)CCc1c(C)nc2cc(-c3cc(OC)cc(OC)c3)[nH]n2c1=O	/	i	/	/	i
Cc1nn2c(-c3ccc(Cl)cc3Cl)nnc2s1	0%	i	0%	0	i
COCCN(CC(=O)NC1CCCCC1)C(=O)/C=C/C(=O)c1ccc(OC)cc1O	6.5µM*	?	?	-101*	18µM*
COc1cccc(NC(=O)CN(C)C(=O)COc2ccc3ccccc3c2)c1	2%	15µM*	4%	-11	i
Cn1ccsc1=NC(=O)c1ccc(Cl)c([N+](=O)[O-])c1	2%	i	-3%	16	i
COc1ccc2c(c1)[nH]c1c(N3CCN(Cc4ccc5c(c4)OCO5)CC3)ncnc12	?	2.6µM*	10%	-105*	?
CC(=O)N1c2ccc(S(=O)(=O)NCC3CCC(C(=O)Nc4ncccc4C)CC3)cc2CC1C (stereo unspecified)	0%	i	-5%	9	i
CCCN(CCC)CC(O)Cn1cc(/C=C/C(=O)c2ccc(Br)cc2)c2ccccc21 (stereo unspecified)	/	i	/	/	i
